Measured values: PubChem BioAssay (EPA / NIEHS)
The source made the active and inactive calls. The calls were made as follows: active = hit-call score of the fitted dose curve at least 0.9, where 1 is the maximum; inactive = score below 0.9.

Columns and labels:
Conditions in all cases: mRNA level, 48 h; actives raise or lower the signal
[1] = read-out: ABC Transporter (ABCB11), ABCB11 (gene 8647); test: LTEA_HepaRG_ABCB11: Life Technologies and Expression Analysis (LTEA) Assay for ABC Transporter (ABCB11) using HepaRG (AID 2283463)
Summary of the method: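 ABCB11 transcript levels are read by Fluidigm TaqMan qRT-PCR after 48 h chemical treatment of human HepaRG cells. Concentrations span 100 uM downward in half-log steps with 0.5% DMSO; gain or loss is fitted against DMSO controls.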

[2] = read-out: Broad substrate specificity ATP-binding cassette transporter ABCG2 (Homo sapiens) (UniProt Q9UNQ0); test: LTEA_HepaRG_ABCG2: Life Technologies and Expression Analysis (LTEA) Assay for ABC Transporter (ABCG2) using HepaRG (AID 2283465)
Summary of the method: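 Read-out is ABCG2 mRNA induction or loss quantified by qRT-PCR after 48 h chemical treatment of human HepaRG cells, normalized to three housekeeping genes. Concentrations reached 100 uM top in half-log steps; fitting was bidirectional against 0.5% DMSO.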

[3] = read-out: ATP-citrate lyase (ACLY), ACLY (gene 47); test: LTEA_HepaRG_ACLY: Life Technologies and Expression Analysis (LTEA) Assay for ATP-citrate lyase (ACLY) using HepaRG (AID 2283466)
Summary of the method: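 HepaRG, 48 h exposure, 8-pt half-log dilutions (top 100 uM), 0.5% DMSO. Readout: ACLY mRNA, TaqMan qRT-PCR, housekeeping-normalized (ACTB/GAPDH/POLR2A). Bidirectional curve fit vs DMSO.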

[4] = read-out: Peroxisomal acyl-coenzyme A oxidase 1 (ACOX1) gene, ACOX1 (gene 51); test: LTEA_HepaRG_ACOX1: Life Technologies and Expression Analysis (LTEA) Assay for Peroxisomal acyl-coenzyme A oxidase 1 (ACOX1) gene using HepaRG (AID 2283467)
Summary of the method: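 Measured by qRT-PCR against three housekeeping genes: ACOX1 transcript change in human HepaRG cells after 48 h dosing. Concentrations ran up to 100 uM in half-log steps. Curves were fitted bidirectionally relative to 0.5% DMSO.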

[5] = read-out: Alkaline Phosphatase, Placental (ALPP) gene, ALPP (gene 250); test: LTEA_HepaRG_ALPP: Life Technologies and Expression Analysis (LTEA) Assay for Alkaline Phosphatase, Placental (ALPP) gene using HepaRG (AID 2283468)
Summary of the method: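 Differentiated human HepaRG cells were plated and cultured 48 h, then exposed in duplicate for 48 h in serum-free induction medium to eight half-log concentrations from 100 uM in 0.5% DMSO. ALPP mRNA was measured by TaqMan qRT-PCR, normalized to ACTB, GAPDH, POLR2A.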

[6] = read-out: Bcl-2 (BAD) gene, BAD (gene 572); test: LTEA_HepaRG_BAD: Life Technologies and Expression Analysis (LTEA) Assay for Bcl-2 (BAD) gene using HepaRG (AID 2283469)
Summary of the method: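 BAD transcript change, measured by qRT-PCR against three housekeeping genes and fitted in both directions relative to 0.5% DMSO, after 48 h chemical treatment of human HepaRG liver cells at concentrations up to 100 uM.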

[7] = read-out: Bcl-2 (BAX) gene, BAX (gene 581); test: LTEA_HepaRG_BAX: Life Technologies and Expression Analysis (LTEA) Assay for Bcl-2 (BAX) gene using HepaRG (AID 2283470)
Summary of the method: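 Differentiated HepaRG cells exposed 48 h in serum-free induction medium, eight half-log concentrations from 100 uM, in duplicate, 0.5% DMSO vehicle. BAX mRNA by TaqMan qRT-PCR, normalised to ACTB, GAPDH and POLR2A.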

[8] = read-out: adenosine kinase (ADK) gene, ADK (gene 132); test: LTEA_HepaRG_ADK: Life Technologies and Expression Analysis (LTEA) Assay for adenosine kinase (ADK) gene using HepaRG (AID 2283471)
Summary of the method: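 Following 48 h exposure of HepaRG cells in 0.5% DMSO (top concentration 100 uM, duplicate wells), ADK mRNA induction or suppression was measured by qRT-PCR, normalised to ACTB/GAPDH/POLR2A, and fitted bidirectionally relative to vehicle.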

[9] = read-out: Alpha-fetoprotein (AFP) gene, AFP (gene 174); test: LTEA_HepaRG_AFP: Life Technologies and Expression Analysis (LTEA) Assay for Alpha-fetoprotein (AFP) gene using HepaRG (AID 2283472)
Summary of the method: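 Differentiated human HepaRG cells exposed 48 h in serum-free induction medium, 8-point half-log series from 100 uM in 0.5% DMSO, duplicate. AFP mRNA by qRT-PCR, normalized to ACTB, GAPDH, POLR2A; bidirectional fit vs DMSO.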

[10] = read-out: BCL2L11 (gene 10018); test: LTEA_HepaRG_BCL2L11: Life Technologies and Expression Analysis (LTEA) Assay for Bcl-2 (BCL2L11) gene using HepaRG (AID 2283473)
Summary of the method: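 Differentiated human HepaRG cells in serum-free induction medium were exposed in duplicate for 48 h to eight concentrations (top 100 uM, half-log steps, 0.5% DMSO). BCL2L11 mRNA was quantified by TaqMan qRT-PCR, normalized to ACTB/GAPDH/POLR2A, bidirectional fit versus DMSO.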

[11] = read-out: Apolipoprotein A-V (APOA5) gene, APOA5 (gene 116519); test: LTEA_HepaRG_APOA5: Life Technologies and Expression Analysis (LTEA) Assay for Apolipoprotein A-V (APOA5) gene using HepaRG (AID 2283474)
Summary of the method: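 Differentiated human HepaRG cells were exposed in duplicate for 48 h to eight half-log concentrations from 100 uM in 0.5% DMSO. APOA5 mRNA was quantified by TaqMan qRT-PCR, normalized to ACTB, GAPDH and POLR2A, and fitted bidirectionally against DMSO.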

[12] = read-out: Apoptosis regulator Bcl-2 (Homo sapiens) (UniProt P10415); test: LTEA_HepaRG_BCL2: Life Technologies and Expression Analysis (LTEA) Assay for Bcl-2 gene using HepaRG (AID 2283475)
Summary of the method: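 Differentiated human HepaRG cells in serum-free induction medium exposed 48 h, in duplicate, to 8-point half-log series from 100 uM in 0.5% DMSO. BCL2 mRNA by qRT-PCR (TaqMan/Fluidigm), normalized to ACTB, GAPDH, POLR2A; bidirectional fit against DMSO.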

[13] = read-out: Caspase-3 (Homo sapiens) (UniProt P42574); test: LTEA_HepaRG_CASP3: Life Technologies and Expression Analysis (LTEA) Assay for cysteine-aspartic acid protease (CASP3) using HepaRG (AID 2283477)
Summary of the method: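 Differentiated human HepaRG cells in serum-free induction medium were exposed 48 h to 8-point half-log concentrations from 100 uM (0.5% DMSO vehicle). CASP3 mRNA was measured by qRT-PCR, normalised to ACTB, GAPDH and POLR2A, with bidirectional fitting against DMSO.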

[14] = read-out: Cytochrome P450 (CYP24A1), CYP24A1 (gene 1591); test: LTEA_HepaRG_CYP24A1: Life Technologies and Expression Analysis (LTEA) Assay for Cytochrome P450 (CYP24A1) using HepaRG (AID 2283478)
Summary of the method: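 Differentiated HepaRG cells, pre-cultured 48 h, were exposed in duplicate for 48 h in serum-free induction medium to 8 half-log concentrations (top 100 uM, 0.5% DMSO). CYP24A1 mRNA was quantified by TaqMan qRT-PCR, normalized to ACTB/GAPDH/POLR2A, fitted bidirectionally versus DMSO.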

[15] = read-out: Cytochrome P450 (CYP1A2), CYP1A2 (gene 1544); test: LTEA_HepaRG_CYP1A2: Life Technologies and Expression Analysis (LTEA) Assay for Cytochrome P450 (CYP1A2) using HepaRG (AID 2283479)
Summary of the method: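 Differentiated human HepaRG cells in serum-free induction medium were exposed in duplicate for 48 h to 8-point half-log concentrations up to 100 uM in 0.5% DMSO. CYP1A2 mRNA measured by qRT-PCR, normalized to ACTB, GAPDH, POLR2A; bidirectional fit vs DMSO.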

[16] = read-out: cysteine-aspartic acid protease (CASP8), CASP8 (gene 841); test: LTEA_HepaRG_CASP8: Life Technologies and Expression Analysis (LTEA) Assay for cysteine-aspartic acid protease (CASP8) using HepaRG (AID 2283480)
Summary of the method: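 HepaRG, 48 h exposure, duplicate wells; 8 conc, half-log from 100 uM, 0.5% DMSO. Serum-free induction medium. CASP8 mRNA by TaqMan qRT-PCR, norm. ACTB/GAPDH/POLR2A; gain/loss fitted vs DMSO.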

[17] = read-out: Cytochrome P450 (CYP2B6), CYP2B6 (gene 1555); test: LTEA_HepaRG_CYP2B6: Life Technologies and Expression Analysis (LTEA) Assay for Cytochrome P450 (CYP2B6) using HepaRG (AID 2283481)
Summary of the method: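 Differentiated HepaRG cells, serum-free induction medium, exposed 48 h in duplicate to 8-point half-log concentrations from 100 uM in 0.5% DMSO. CYP2B6 mRNA by qRT-PCR, normalized to ACTB, GAPDH, POLR2A; bidirectional fit versus DMSO.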

[18] = read-out: Cytochrome P450 2C19 (Homo sapiens) (UniProt P33261); test: LTEA_HepaRG_CYP2C19: Life Technologies and Expression Analysis (LTEA) Assay for CYP2C19 using HepaRG (AID 2283482)
Summary of the method: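 Differentiated human HepaRG cells were exposed for 48 h in serum-free induction medium to 8 concentrations (top 100 uM, half-log steps, 0.5% DMSO). CYP2C19 mRNA was measured by qRT-PCR, normalized to ACTB/GAPDH/POLR2A, and fitted bidirectionally against DMSO.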

[19] = read-out: ABC Transporter (ABCC2), ABCC2 (gene 1244); test: LTEA_HepaRG_ABCC2: Life Technologies and Expression Analysis (LTEA) Assay for ABC Transporter (ABCC2) using HepaRG (AID 2283464)
Summary of the method: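 HepaRG cells were plated 48 h, switched to serum-free induction medium, then exposed in duplicate for 48 h to 8 concentrations (top 100 uM, half-log steps, 0.5% DMSO). ABCC2 mRNA was measured by qRT-PCR normalized to ACTB/GAPDH/POLR2A; bidirectional fitting versus DMSO.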

Measured: AC50

Apoptosis regulator Bcl-2 (Homo sapiens), sequence (P10415 whole entry, looked up): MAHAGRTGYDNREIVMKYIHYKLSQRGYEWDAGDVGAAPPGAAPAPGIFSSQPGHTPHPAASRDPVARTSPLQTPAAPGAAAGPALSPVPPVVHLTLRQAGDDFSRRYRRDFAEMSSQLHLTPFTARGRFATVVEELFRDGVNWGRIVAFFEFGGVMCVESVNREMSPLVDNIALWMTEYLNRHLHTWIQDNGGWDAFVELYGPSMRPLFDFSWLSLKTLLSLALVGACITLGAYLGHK
Caspase-3 (Homo sapiens), sequence (P42574 whole entry, looked up): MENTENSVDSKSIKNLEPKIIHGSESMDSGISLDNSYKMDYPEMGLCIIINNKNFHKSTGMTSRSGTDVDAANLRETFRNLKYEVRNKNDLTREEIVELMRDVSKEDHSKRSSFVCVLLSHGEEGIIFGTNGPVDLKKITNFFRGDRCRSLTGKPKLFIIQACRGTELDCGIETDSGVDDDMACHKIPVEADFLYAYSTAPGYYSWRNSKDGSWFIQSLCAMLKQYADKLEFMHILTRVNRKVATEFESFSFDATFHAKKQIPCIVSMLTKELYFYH
Broad substrate specificity ATP-binding cassette transporter ABCG2 (Homo sapiens), sequence (Q9UNQ0 whole entry, looked up): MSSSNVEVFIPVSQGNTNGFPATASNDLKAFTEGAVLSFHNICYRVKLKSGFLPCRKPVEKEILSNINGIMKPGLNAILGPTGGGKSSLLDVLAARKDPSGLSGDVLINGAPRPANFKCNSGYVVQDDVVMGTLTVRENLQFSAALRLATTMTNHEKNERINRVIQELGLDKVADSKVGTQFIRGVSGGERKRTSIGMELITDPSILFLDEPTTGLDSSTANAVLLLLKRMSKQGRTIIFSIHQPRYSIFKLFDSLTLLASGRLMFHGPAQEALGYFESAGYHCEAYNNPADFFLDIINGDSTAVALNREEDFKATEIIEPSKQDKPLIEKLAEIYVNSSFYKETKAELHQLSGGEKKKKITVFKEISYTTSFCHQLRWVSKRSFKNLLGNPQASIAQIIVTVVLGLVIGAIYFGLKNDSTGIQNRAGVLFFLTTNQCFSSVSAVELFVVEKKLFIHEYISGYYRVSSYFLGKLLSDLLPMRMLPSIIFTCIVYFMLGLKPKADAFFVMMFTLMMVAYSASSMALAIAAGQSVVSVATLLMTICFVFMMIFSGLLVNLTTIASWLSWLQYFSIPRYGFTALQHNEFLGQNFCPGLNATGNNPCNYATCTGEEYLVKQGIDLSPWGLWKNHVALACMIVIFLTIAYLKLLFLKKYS
Cytochrome P450 2C19 (Homo sapiens), sequence (P33261 whole entry, looked up): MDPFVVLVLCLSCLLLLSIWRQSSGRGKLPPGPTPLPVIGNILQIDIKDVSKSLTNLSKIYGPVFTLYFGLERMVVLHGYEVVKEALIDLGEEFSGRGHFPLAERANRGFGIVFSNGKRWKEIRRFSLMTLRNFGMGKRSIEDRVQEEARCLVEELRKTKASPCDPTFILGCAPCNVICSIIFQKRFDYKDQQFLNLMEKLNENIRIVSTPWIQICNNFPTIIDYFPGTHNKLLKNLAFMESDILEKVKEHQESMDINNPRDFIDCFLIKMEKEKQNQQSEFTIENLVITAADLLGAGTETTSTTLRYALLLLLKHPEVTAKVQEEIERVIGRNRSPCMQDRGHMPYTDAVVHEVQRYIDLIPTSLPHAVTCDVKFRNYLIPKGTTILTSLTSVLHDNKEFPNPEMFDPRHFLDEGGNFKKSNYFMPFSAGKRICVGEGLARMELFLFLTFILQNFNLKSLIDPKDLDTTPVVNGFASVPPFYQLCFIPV

CNC(=O)/C=C(\C)OP(=O)(OC)OC
not listed: [19]
inactive: all other assays above

O=C(NC(=O)c1c(F)cccc1F)Nc1ccc(OC(F)(F)C(F)OC(F)(F)F)c(Cl)c1 (stereo not given)
active: [3] 25 µM | [15] 12.3 µM
not listed: [19]
inactive: all other assays above

CCC(C)Nc1c([N+](=O)[O-])cc(C(C)(C)C)cc1[N+](=O)[O-] (stereo not given)
active: [2] 22 µM | [9] 50 µM | [17] 3.52 µM | [18] 12.9 µM
not listed: [19]
inactive: all other assays above

CCC(C)(NC(=O)c1cc(Cl)c(C)c(Cl)c1)C(=O)CCl (stereo not given)
active: [19] 89 µM | [2] 12.2 µM | [4] 85.1 µM | [8] 92.1 µM | [9] 76 µM | [13] 92.4 µM | [15] 74.1 µM | [16] 89.8 µM | [17] 90.1 µM | [18] 85.4 µM
inactive: [3] | [5] | [6] | [7] | [10] | [11] | [12] | [14]

COP(=S)(OC)Oc1ccc(SC)c(C)c1
active: [2] 31.8 µM | [9] 10.3 µM | [15] 35 µM | [17] 7.23 µM | [18] 50 µM
not listed: [19]
inactive: all other assays above
